In PubChem BioAssay (EPA / NIEHS) one finds outcome and AC50 data, which are given here for four compounds.

Active and inactive are the calls of the source. How the source made its calls: active means hit-call score of the fitted dose curve at least 0.9, where 1 is the maximum; inactive means score below 0.9.

What all share (conditions): mRNA level, 48 h; actives raise or lower the signal
Read-out in assay [1]: Glutamate-cysteine ligase catalytic (GCLC), GCLC (gene 2729)
Briefly: LTEA_HepaRG_GCLC: Life Technologies and Expression Analysis (LTEA) Assay for Glutamate-cysteine ligase catalytic (GCLC) using HepaRG (AID 2283498). A digest of the protocol: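 Differentiated human HepaRG cells, plated 48 h then switched to serum-free induction medium, were exposed in duplicate for 48 h to 8 half-log concentrations topping at 100 uM in 0.5% DMSO. GCLC mRNA was quantified by qRT-PCR against ACTB, GAPDH and POLR2A.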

Read-out in assay [2]: growth arrest and DNA damage 45 (GADD45G), GADD45G (gene 10912)
Briefly: LTEA_HepaRG_GADD45G: Life Technologies and Expression Analysis (LTEA) Assay for growth arrest and DNA damage 45 (GADD45G) using HepaRG (AID 2283499). A digest of the protocol: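 Human hepatic HepaRG line treated 48 h with chemicals (eight concentrations, half-log steps from 100 uM); transcript induction or repression of GADD45G scored by qRT-PCR versus DMSO vehicle.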

Read-out in assay [3]: Glutamate-cysteine ligase regulatory (GCLM), GCLM (gene 2730)
Put plainly: LTEA_HepaRG_GCLM: Life Technologies and Expression Analysis (LTEA) Assay for Glutamate-cysteine ligase regulatory (GCLM) using HepaRG (AID 2283500). The method in brief:
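Differentiated human HepaRG cells exposed 48 h in serum-free induction medium to 8-point half-log concentrations (top 100 uM, 0.5% DMSO), in duplicate. GCLM mRNA quantified by qRT-PCR, normalized to ACTB, GAPDH, POLR2A; bidirectional fitting versus DMSO.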

Read-out in assay [4]: Glutathione S-transferase M3 (GSTM3), GSTM3 (gene 2947)
Briefly: LTEA_HepaRG_GSTM3: Life Technologies and Expression Analysis (LTEA) Assay for Glutathione S-transferase M3 (GSTM3) using HepaRG (AID 2283501). A digest of the protocol:
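Changes in GSTM3 expression, an oxidative-stress marker, were scored by bidirectional curve fitting against 0.5% DMSO vehicle. Human HepaRG cultures received chemicals for 48 h in duplicate, highest concentration 100 uM with half-log dilutions.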

Read-out in assay [5]: Heat shock 70 kDa protein 1 (HSPA1A), gene 3303
Put plainly: LTEA_HepaRG_HSPA1A: Life Technologies and Expression Analysis (LTEA) Assay for Heat shock 70 kDa protein 1 (HSPA1A) using HepaRG (AID 2283502). A digest of the protocol: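 Differentiated human HepaRG cells in serum-free induction medium were exposed in duplicate for 48 h to eight concentrations (top 100 uM, half-log steps, 0.5% DMSO). HSPA1A mRNA was quantified by qRT-PCR, normalized to ACTB, GAPDH and POLR2A, and fitted bidirectionally against DMSO.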

Read-out in assay [6]: Hypoxia-inducible factor 1-alpha (Homo sapiens) (UniProt Q16665)
Put plainly: LTEA_HepaRG_HIF1A: Life Technologies and Expression Analysis (LTEA) Assay for Hypoxia-inducible factor 1 (HIF1A) Trancription factor using HepaRG (AID 2283503). The method in brief:
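HepaRG, 48 h exposure, 8-pt half-log series from 100 uM, 0.5% DMSO vehicle, duplicates. Readout: HIF1A transcript by qRT-PCR (Fluidigm array), housekeeping-normalised. Bidirectional curve fit vs DMSO baseline.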

Read-out in another assay: HGF (gene 3082)
Put plainly: LTEA_HepaRG_HGF: Life Technologies and Expression Analysis (LTEA) Assay for Hepatocyte Growth Facto (HGF) using HepaRG (AID 2283505). The method in brief: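 Gain or loss of HGF mRNA in human HepaRG liver cells after 48 h chemical exposure; eight concentrations up to 100 uM with 0.5% DMSO vehicle, quantified by TaqMan qRT-PCR.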

Read-out in assay [7]: Insulin Like Growth Factor 1 (IGF1), IGF1 (gene 3479)
Put plainly: LTEA_HepaRG_IGF1: Life Technologies and Expression Analysis (LTEA) Assay for Insulin Like Growth Factor 1 (IGF1) using HepaRG (AID 2283506). A digest of the protocol:
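Differentiated human HepaRG cells were dosed for 48 h in serum-free induction medium with 0.5% DMSO, eight half-log concentrations up to 100 uM, in duplicate. IGF1 mRNA was quantified by qRT-PCR normalized to ACTB, GAPDH, POLR2A; bidirectional fitting versus DMSO.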

Read-out in assay [8]: Insulin-like growth factor-binding protein 1 (IGFBP1), IGFBP1 (gene 3484)
Put plainly: LTEA_HepaRG_IGFBP1: Life Technologies and Expression Analysis (LTEA) Assay for Insulin-like growth factor-binding protein 1 (IGFBP1) using HepaRG (AID 2283508). A digest of the protocol:
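mRNA induction or loss was quantified by qRT-PCR after 48 h chemical exposure of human HepaRG cells, with 0.5% DMSO as vehicle and baseline. Concentration-response over eight points up to 100 uM.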

Read-out in assay [9]: Interleukin 6 (IL6), IL6 (gene 3569)
Put plainly: LTEA_HepaRG_IL6: Life Technologies and Expression Analysis (LTEA) Assay for Interleukin 6 (IL6) using HepaRG (AID 2283509). The method in brief:
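Differentiated human HepaRG cells, plated 48 h then switched to serum-free induction medium, were exposed in duplicate for 48 h to eight half-log concentrations up to 100 uM in 0.5% DMSO. IL6 mRNA measured by qRT-PCR, normalized to ACTB/GAPDH/POLR2A.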

Read-out in assay [10]: Interleukin 6 Receptor (IL6R), IL6R (gene 3570)
Briefly: LTEA_HepaRG_IL6R: Life Technologies and Expression Analysis (LTEA) Assay for Interleukin 6 Receptor (IL6R) using HepaRG (AID 2283510). The method in brief: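 Differentiated human HepaRG cells, plated 48 h then switched to serum-free induction medium, were dosed in duplicate for 48 h at eight half-log concentrations up to 100 uM in 0.5% DMSO. IL6R mRNA quantified by qRT-PCR, normalized to ACTB/GAPDH/POLR2A; bidirectional fit versus DMSO.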

Read-out in assay [11]: Potassium channel subfamily K member 1 (KCNK1), KCNK1 (gene 3775)
Briefly: LTEA_HepaRG_KCNK1: Life Technologies and Expression Analysis (LTEA) Assay for Potassium channel subfamily K member 1 (KCNK1) using HepaRG (AID 2283511). The method in brief: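 Differentiated human HepaRG cells in serum-free induction medium were exposed in duplicate for 48 h to 8 half-log concentrations up to 100 uM in 0.5% DMSO. KCNK1 mRNA was measured by TaqMan qRT-PCR, normalized to ACTB, GAPDH and POLR2A, and fitted bidirectionally versus DMSO.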

Read-out in assay [12]: Keratin 19 (KRT19), KRT19 (gene 3880)
Briefly: LTEA_HepaRG_KRT19: Life Technologies and Expression Analysis (LTEA) Assay for Keratin 19 (KRT19) using HepaRG (AID 2283512). A digest of the protocol: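 Gene-expression endpoint in the human liver line HepaRG after 48 h exposure to up to 100 uM test chemical with 0.5% DMSO vehicle; KRT19 mRNA by qRT-PCR, analyzed bidirectionally versus DMSO.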

Read-out in assay [13]: JUN Transcription Factor, JUN (gene 3725)
Put plainly: LTEA_HepaRG_JUN: Life Technologies and Expression Analysis (LTEA) Assay for JUN Transcription Factor using HepaRG (AID 2283513). The method in brief:
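Differentiated HepaRG cells were exposed to chemicals for 48 h in serum-free induction medium, 8 concentrations from 100 uM in half-log steps, 0.5% DMSO vehicle, in duplicate. JUN mRNA was quantified by TaqMan qRT-PCR, normalized to ACTB, GAPDH, POLR2A.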

Read-out in assay [14]: Lipase C (LIPC), LIPC (gene 3990)
Briefly: LTEA_HepaRG_LIPC: Life Technologies and Expression Analysis (LTEA) Assay for Lipase C (LIPC) using HepaRG (AID 2283514). The method in brief:
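Differentiated human HepaRG cells in serum-free induction medium were exposed in duplicate for 48 h to eight concentrations (top 100 uM, half-log steps, 0.5% DMSO). LIPC mRNA was quantified by TaqMan qRT-PCR, normalized to ACTB, GAPDH and POLR2A, with bidirectional fitting versus DMSO.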

Read-out in assay [15]: Lipoprotein lipase (LPL), LPL (gene 4023)
Put plainly: LTEA_HepaRG_LPL: Life Technologies and Expression Analysis (LTEA) Assay for Lipoprotein lipase (LPL) using HepaRG (AID 2283515). The method in brief:
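Differentiated human HepaRG cells in serum-free induction medium were exposed in duplicate for 48 h to eight half-log concentrations (top 100 uM) in 0.5% DMSO. LPL mRNA was quantified by TaqMan qRT-PCR, normalized to ACTB, GAPDH and POLR2A.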

Read-out in assay [16]: MicroRNA 122 (MIR122), gene 406906
Briefly: LTEA_HepaRG_MIR122: Life Technologies and Expression Analysis (LTEA) Assay for MicroRNA 122 (MIR122) using HepaRG (AID 2283516). Further: the transcript read is the microRNA miR-122. The method in brief:
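Differentiated human HepaRG cells were exposed 48 h in serum-free induction medium to eight half-log concentrations (top 100 uM, 0.5% DMSO). Transcript level was measured by TaqMan qRT-PCR, normalized to ACTB, GAPDH and POLR2A, and fitted bidirectionally versus DMSO.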

Read-out in assay [17]: matrix metalloproteinase-10 (MMP10), MMP10 (gene 4319)
Briefly: LTEA_HepaRG_MMP10: Life Technologies and Expression Analysis (LTEA) Assay for matrix metalloproteinase-10 (MMP10) using HepaRG (AID 2283517). The method in brief:
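HepaRG, collagen I, ~100,000 cells/well; serum-free induction medium; 48 h exposure, duplicate, 8-pt half-log to 100 uM, 0.5% DMSO. Readout: TaqMan qRT-PCR, normalized to ACTB/GAPDH/POLR2A; bidirectional fit vs DMSO.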

Read-out in assay [18]: Intercellular Adhesion Molecule 1 (ICAM1), ICAM1 (gene 3383)
Briefly: LTEA_HepaRG_ICAM1: Life Technologies and Expression Analysis (LTEA) Assay for Intercellular Adhesion Molecule 1 (ICAM1) using HepaRG (AID 2283507). The method in brief:
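Gain or loss of transcript in HepaRG hepatic cells is quantified by qRT-PCR after 48 h chemical exposure (up to 100 uM, half-log steps), with DMSO as baseline.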

Read-out in assay [19]: 3-Hydroxy-3-Methylglutaryl-CoA Synthase 2 (HMGCS2), HMGCS2 (gene 3158)
Briefly: LTEA_HepaRG_HMGCS2: Life Technologies and Expression Analysis (LTEA) Assay for 3-Hydroxy-3-Methylglutaryl-CoA Synthase 2 (HMGCS2) using HepaRG (AID 2283504). The method in brief:
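Expression of HMGCS2 in human HepaRG liver cells is measured by qRT-PCR 48 h after dosing (highest 100 uM, half-log series, 0.5% DMSO). Values come from bidirectional concentration-response fitting with DMSO as baseline.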

Chain of Hypoxia-inducible factor 1-alpha (Homo sapiens) (Q16665 whole entry, looked up): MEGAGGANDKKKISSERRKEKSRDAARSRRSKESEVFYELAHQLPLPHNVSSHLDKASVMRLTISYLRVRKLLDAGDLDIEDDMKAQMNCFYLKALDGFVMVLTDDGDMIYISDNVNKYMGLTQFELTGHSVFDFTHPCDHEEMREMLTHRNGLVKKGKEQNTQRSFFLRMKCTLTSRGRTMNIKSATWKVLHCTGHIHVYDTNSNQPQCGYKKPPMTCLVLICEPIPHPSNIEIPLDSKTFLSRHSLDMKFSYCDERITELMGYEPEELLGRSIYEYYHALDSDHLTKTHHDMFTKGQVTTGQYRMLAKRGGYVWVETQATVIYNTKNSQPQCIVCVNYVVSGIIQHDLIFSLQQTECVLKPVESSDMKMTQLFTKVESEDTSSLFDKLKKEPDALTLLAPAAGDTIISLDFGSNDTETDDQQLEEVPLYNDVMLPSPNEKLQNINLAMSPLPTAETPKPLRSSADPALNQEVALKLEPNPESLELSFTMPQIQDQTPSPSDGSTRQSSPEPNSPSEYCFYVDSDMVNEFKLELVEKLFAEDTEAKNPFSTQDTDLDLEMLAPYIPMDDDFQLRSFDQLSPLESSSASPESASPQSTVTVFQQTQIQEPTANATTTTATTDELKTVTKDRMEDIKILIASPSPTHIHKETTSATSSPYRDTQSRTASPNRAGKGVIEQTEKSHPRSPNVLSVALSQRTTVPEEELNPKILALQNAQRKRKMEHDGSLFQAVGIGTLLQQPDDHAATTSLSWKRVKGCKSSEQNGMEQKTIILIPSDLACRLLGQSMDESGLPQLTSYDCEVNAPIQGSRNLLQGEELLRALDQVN

As a reminder, the AC50 is the concentration giving half of the maximal activity seen. As for `CC(C)(O)c1ccc(CNC(=O)c2cccnc2Oc2ccc(F)cc2)cc1`, the result in [1], in assay [2], in assay [3], in [4], in [5] and in assay [6] was inactive. Besides, the compound was classed as inactive (with HGF (gene 3082); in [8]; in assay [9]; in assay [10]; in assay [11]; in assay [12]). In addition, the result in [13], in assay [14], in assay [15], in assay [16] and in [17] was inactive. Also, in assay [7], the concentration at half-maximal activity (AC50) is 50 µM (active).
On to `Oc1ccc(O)cc1`, for which the compound was classed as inactive (in [1]; in assay [2]; in [3]; in assay [4]; in [5]; in the assay with HGF (gene 3082)). Also, the compound was called inactive in assay [7], in [18], in assay [9], in assay [10], in assay [11] and in assay [12]. Also, the compound was called inactive in [13], in assay [14], in assay [15], in [16] and in [17].
For `Cc1occc(=O)c1O`, the compound was classed as inactive (in assay [1]; in assay [2]; in assay [3]; in assay [4]; in assay [5]; with HGF (gene 3082)). Besides, the outcome in assay [7], in [18], in [8], in assay [9], in assay [10] and in [11] was inactive. The compound was called inactive in assay [12], in assay [13], in assay [14], in assay [15] and in [16].
In the case of `CCC(C)N(C)C(=O)c1cc2ccccc2c(-c2ccccc2Cl)n1` (centres undefined), the call (in assay [1]; in assay [3]; in [4]; in [5]; in [19]; with HGF (gene 3082)) was inactive. In addition, the result in assay [18], in [9], in [10], in assay [11], in assay [12] and in assay [13] was inactive. The compound was classed as inactive in [14], in assay [15] and in assay [16]. The AC50 was 8.59 µM (active) in assay [2] and 21.6 µM (active) in assay [7].
